Where “and” joins values, the source holds several entries; their conditions need not be identical. Equal values may be shown once. Where a name gives a salt, the structure may show the parent alone.
These compounds were tested on LOC_OS03G50810-cb003 (assay: thermal shift delta Tm vs DMSO control; higher = stronger stabilization (binding)). Conditions: 12.5 µM; protein concentration 2 µM.
In short: (§1)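 Heating from 25°C to 95°C at 0.05°C/s, fluorescence was recorded for 19.5 μl wells of 2 μM E. coli-expressed, purified rice kinase domain in 100 mM potassium phosphate pH 7.5, 150 mM NaCl, 10% glycerol and 5 × SYPRO Orange with compound in DMSO. Boltzmann fits gave melting temperatures for this differential scanning fluorimetry assay. The shift reported is the mean of three replicates against the DMSO-only protein.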
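Also: purified Escherichia coli-expressed rice kinase domain construct.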

| SMILES | thermal shift delta Tm |
| --- | --- |
| CC(C)n1ncnc1-c1cn2c(n1)-c1ccc(O[C@@H](C)C(N)=O)cc1OCC2 | 0.53 °C |
| Cc1ccc(NC(=O)c2ccc(CN3CCN(C)CC3)cc2)cc1Nc1nccc(-c2cccnc2)n1 [Imatinib (STI571)] | 0.42 °C |
| CCN(CC)CCCC(C)Nc1nc(C)cc(Nc2ccc3nc(C)cc(N)c3c2)n1 (configuration not stated) | 0.25 °C |
| Cn1c(Nc2ccc(C(F)(F)F)cc2)nc2cc(Oc3ccnc(-c4ncc(C(F)(F)F)[nH]4)c3)ccc21 | 1.92 °C |
| Cc1c(NC(=O)c2ccc(C(C)(C)C)cc2)cccc1-c1cn(C)c(=O)c(Nc2ccc(C(=O)N3CCOCC3)cc2)n1 | 0.7 °C |
| CNC(=O)c1cccc(-c2ccc3c(N4CCOC[C@@H]4C)nc(N4CCOC[C@@H]4C)nc3n2)c1 [Vistusertib (AZD2014)] | 0.06 °C |
| CCS(=O)(=O)c1cccc(-c2cc(C(=O)NC3CCN(C)CC3)c(C)c3[nH]c4ncc(C)cc4c23)c1 | 5.67 °C |
| CCCCNc1ncc(C(=O)NCc2ccc(-n3ccnc3)cc2)c(NC2CCC(O)CC2)n1 (configuration not stated) | 4.77 °C |
| C=C(C)[C@@H]1CC[C@]2(C)CC[C@]3(C)[C@H](CC[C@@H]4[C@@]5(C)CC[C@H](O)C(C)(C)[C@@H]5CC[C@]43C)[C@@H]12 [Lupeol] | 0.4 °C |
| O=C(O[C@@H]1Cc2c(O)cc(O)cc2O[C@@H]1c1cc(O)c(O)c(O)c1)c1cc(O)c(O)c(O)c1 [(-)-Epigallocatechin Gallate] | -1.51 °C |
| CC[C@H](CO)Nc1nc(NCc2ccccc2)c2ncn(C(C)C)c2n1 [Roscovitine (Seliciclib,CYC202)] | 0.02 °C |
| COc1ccc([C@@H]2OC[C@H]3[C@@H]2CO[C@@H]3c2ccc(O[C@@H]3O[C@H](CO)[C@@H](O)[C@H](O)[C@H]3O)c(OC)c2)cc1OC [Forsythin] | 0.2 °C |
| COc1cc2c(Oc3ccc(NC(=O)C4(C(=O)Nc5ccc(F)cc5)CC4)cc3F)ccnc2cc1OCCCN1CCOCC1 | 3.35 °C |
| N#Cc1c(NC(=O)c2cccc3ccccc23)sc2c1CCCC2 [JNK Inhibitor IX] | 0.38 °C |
| C#Cc1cccc(Nc2ncnc3cc4c(cc23)OCCOCCOCCO4)c1 [Icotinib] | 1.31 °C |
| CN1CCN(Cc2ccc(NC(=O)Nc3ccc(Oc4ccnc(N)n4)cc3)cc2C(F)(F)F)CC1 | 3.62 °C |
| N[C@@H]1CCCN(c2c(/C=C3\SC(=O)NC3=O)cccc2-c2ccccc2)C1 | 0.13 °C |
| Cc1c[nH]c(/C=C2\C(=O)Nc3ccccc32)c1CCC(=O)O | 2.36 °C |
| N=C(N)NC(=N)NCCc1ccccc1 [Phenformin HCl] | 0.78 °C |
| Cc1cc(C)c(/C=C2\C(=O)Nc3ccccc32)[nH]1 [Semaxanib (SU5416)] | 2.91 °C |
| Nc1nc(N)c2nc(-c3cccc(O)c3)c(-c3cccc(O)c3)nc2n1 | 0.34 °C |
| COc1cc(Nc2ncc3c(n2)-c2ccc(Cl)cc2C(c2c(F)cccc2OC)=NC3)ccc1C(=O)O [Alisertib (MLN8237)] | 1.53 °C |
| O=C(Nc1cccnc1)c1cc(-c2ccnc(F)c2)ccc1OCc1ccccc1 | 0.76 °C |
| Nc1ncnc2n[nH]c(Nc3ccc(F)cc3)c12 | 0.92 °C |

The compounds below were run on LOC_OS04G35114-cb001 in the same assay as above. Conditions: 12.5 µM; protein concentration 2 µM.
In short: as §1

| SMILES | thermal shift delta Tm |
| --- | --- |
| Cc1cnc(-c2cnc(NCCNc3ccc(C#N)cn3)nc2-c2ccc(Cl)cc2Cl)[nH]1 | 0.11 °C and 0.59 °C |
| CCN(CC)CCCCNc1ncc2cc(-c3cc(OC)cc(OC)c3)c(NC(=O)NC(C)(C)C)nc2n1 | 0.79 °C |
| Cn1cc(-c2ccc3nnc(C(F)(F)c4ccc5ncccc5c4)n3n2)cn1 | 0.35 °C |
| O=C(c1ccc(/C=C/c2n[nH]c3ccccc23)cc1)N1CCNCC1 | 8.77 °C |
| CN(C)C[C@@H]1CCn2cc(c3ccccc32)C2=C(C(=O)NC2=O)c2cn(c3ccccc23)CCO1 | 6.19 °C |
| CC1=C(C(=O)Nc2ccc3[nH]ncc3c2)C(c2ccc(F)cc2)NC(=O)N1 (configuration not stated) | 0.48 °C |
| CCc1cc(Nc2nccc(-c3c(-c4ccc(OC)c(C(=O)Nc5c(F)cccc5F)c4)nc4ccccn34)n2)c(OC)cc1N1CCC(N2CCN(S(C)(=O)=O)CC2)CC1 | 0.36 °C |
| CNS(=O)(=O)Nc1nccc(Cc2c(C)c3ccc(Oc4ncccn4)cc3oc2=O)c1F | -0.07 °C |
| CCn1c(=O)c(-c2cc[nH]n2)cc2c(C)nc(N)nc21 | 0.94 °C |
| COc1cc(F)c(F)c(Nc2ccc(I)cc2F)c1NS(=O)(=O)C1(C[C@H](O)CO)CC1 [Refametinib (RDEA119, Bay 86-9766)] | 0.19 °C |
| Cc1cc(C(=O)NOCCO)c(Nc2ccc(I)cc2F)n(C)c1=O | 0.41 °C |
| O=C(c1cccc(Cl)c1F)N1CCN(Cc2cccc(Nc3nccs3)n2)CC1 | 7 °C |
| CC(C)n1nc(-c2ccc3oc(N)nc3c2)c2c(N)ncnc21 | 5.42 °C |
| C=CC(=O)Nc1cccc(Sc2nc(Nc3ccc(N4CCN(C)CC4)cc3)ncc2Cl)c1 | 4.33 °C |
| CC(C)n1ncnc1-c1cn2c(n1)-c1ccc(O[C@@H](C)C(N)=O)cc1OCC2 | 0.71 °C |
| Cc1ccc(NC(=O)c2ccc(CN3CCN(C)CC3)cc2)cc1Nc1nccc(-c2cccnc2)n1 [Imatinib (STI571)] | 0.92 °C |
| CCN(CC)CCCC(C)Nc1nc(C)cc(Nc2ccc3nc(C)cc(N)c3c2)n1 (configuration not stated) | 0.62 °C |
| Cn1c(Nc2ccc(C(F)(F)F)cc2)nc2cc(Oc3ccnc(-c4ncc(C(F)(F)F)[nH]4)c3)ccc21 | 1.17 °C |
| Cc1c(NC(=O)c2ccc(C(C)(C)C)cc2)cccc1-c1cn(C)c(=O)c(Nc2ccc(C(=O)N3CCOCC3)cc2)n1 | 0.72 °C |

| SMILES | thermal shift delta Tm |
| --- | --- |
| CNC(=O)c1cccc(-c2ccc3c(N4CCOC[C@@H]4C)nc(N4CCOC[C@@H]4C)nc3n2)c1 [Vistusertib (AZD2014)] | -0.19 °C |
| CCS(=O)(=O)c1cccc(-c2cc(C(=O)NC3CCN(C)CC3)c(C)c3[nH]c4ncc(C)cc4c23)c1 | 6.23 °C |
| CCCCNc1ncc(C(=O)NCc2ccc(-n3ccnc3)cc2)c(NC2CCC(O)CC2)n1 (configuration not stated) | 9.02 °C |
| C=C(C)[C@@H]1CC[C@]2(C)CC[C@]3(C)[C@H](CC[C@@H]4[C@@]5(C)CC[C@H](O)C(C)(C)[C@@H]5CC[C@]43C)[C@@H]12 [Lupeol] | 1.24 °C |
| O=C(O[C@@H]1Cc2c(O)cc(O)cc2O[C@@H]1c1cc(O)c(O)c(O)c1)c1cc(O)c(O)c(O)c1 [(-)-Epigallocatechin Gallate] | -2.2 °C |
| CC[C@H](CO)Nc1nc(NCc2ccccc2)c2ncn(C(C)C)c2n1 [Roscovitine (Seliciclib,CYC202)] | 0.57 °C |
| COc1ccc([C@@H]2OC[C@H]3[C@@H]2CO[C@@H]3c2ccc(O[C@@H]3O[C@H](CO)[C@@H](O)[C@H](O)[C@H]3O)c(OC)c2)cc1OC [Forsythin] | -0.23 °C |
| COc1cc2c(Oc3ccc(NC(=O)C4(C(=O)Nc5ccc(F)cc5)CC4)cc3F)ccnc2cc1OCCCN1CCOCC1 | 3.93 °C |
| N#Cc1c(NC(=O)c2cccc3ccccc23)sc2c1CCCC2 [JNK Inhibitor IX] | 0.53 °C |
| C#Cc1cccc(Nc2ncnc3cc4c(cc23)OCCOCCOCCO4)c1 [Icotinib] | 4.38 °C |
| CN1CCN(Cc2ccc(NC(=O)Nc3ccc(Oc4ccnc(N)n4)cc3)cc2C(F)(F)F)CC1 | 0.16 °C |
| N[C@@H]1CCCN(c2c(/C=C3\SC(=O)NC3=O)cccc2-c2ccccc2)C1 | 0.97 °C |
| Cc1c[nH]c(/C=C2\C(=O)Nc3ccccc32)c1CCC(=O)O | 8.73 °C |
| N=C(N)NC(=N)NCCc1ccccc1 [Phenformin HCl] | -0.12 °C |
| Cc1cc(C)c(/C=C2\C(=O)Nc3ccccc32)[nH]1 [Semaxanib (SU5416)] | 6.57 °C |
| Nc1nc(N)c2nc(-c3cccc(O)c3)c(-c3cccc(O)c3)nc2n1 | 0.99 °C |
| COc1cc(Nc2ncc3c(n2)-c2ccc(Cl)cc2C(c2c(F)cccc2OC)=NC3)ccc1C(=O)O [Alisertib (MLN8237)] | 2.39 °C |
| O=C(Nc1cccnc1)c1cc(-c2ccnc(F)c2)ccc1OCc1ccccc1 | 0.97 °C |
| Nc1ncnc2n[nH]c(Nc3ccc(F)cc3)c12 | 5.47 °C |
